A selection: hits, their analogues and other compounds. The true share with any hit is near 1.3%.
AI-2 QS modul: modulates the Vibrio harveyi AI-2 quorum sensing system; activity change, % at 7.5 µM; 300,000 tested, 0.4% active; Vibrio harveyi JMH597 AI-2 luminescence/OD600 ratio, 9 h; stronger effect = lower value; strain lacks LuxN and CqsS sensors; 0 = neutral-control median; in the data active = activity change below about -75%, passing the limit was not always enough;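 also: luminescence divided by OD600 gain over 9 h not by final OD600 alone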
HIF act: HIF pathway transcriptional activation; U2OS HRE-luciferase reporter, luminescence; normalized: DMSO 0%, desferrioxamine 100%; activation, % at 7.5 µM (by protocol); 300,000 tested, 0.32% active; AID 1910;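 active = mean activation of at least 10% of the iron chelator positive control signal, with at least half of replicates also reaching 10%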
PGC1a acetyl inh: PGC1a acetylation modulation, inhibitor mode; U2OS PGC1a acetylation, AlphaScreen anti-acetyl-lysine; with virally co-expressed GCN5 acetyltransferase; inhibition, % at 15.6 µM; 350,000 tested, 0.17% active; AID 651687;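 active = every replicate shows inhibition of at least 40%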;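 also: 0% = neutral control wells and 100% = positive control wells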
C2C12 statin: suppression of simvastatin myotoxicity; C2C12 myotubes + simvastatin, ATP luminescence, 48 h; scaled: DMSO 0, geranylgeraniol control 100; rescue of ATP level, % at 7.49 µM; 330,000 tested, 0.78% active;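 active = mean ATP rescue above about 67%, or every replicate alone reaching that limit, limit read from the data, passing the limit was not always enough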;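 also: myotubes were challenged with 10 µM simvastatin during compound exposure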
Rce1 inh: yeast Ras-converting enzyme inhibition. yeast membranes, quenched prenylated peptide cleavage fluorescence. calls only. 290,000 tested, 0.27% active. AID 2563;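 active = fall in fluorescence gain of 50% or more versus controls, with final raw signal at or below 3038400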;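 also: plate controls were neutral control wells for no effect and wells lacking membranes for full effect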
Target sequence (Q03530 whole entry, looked up): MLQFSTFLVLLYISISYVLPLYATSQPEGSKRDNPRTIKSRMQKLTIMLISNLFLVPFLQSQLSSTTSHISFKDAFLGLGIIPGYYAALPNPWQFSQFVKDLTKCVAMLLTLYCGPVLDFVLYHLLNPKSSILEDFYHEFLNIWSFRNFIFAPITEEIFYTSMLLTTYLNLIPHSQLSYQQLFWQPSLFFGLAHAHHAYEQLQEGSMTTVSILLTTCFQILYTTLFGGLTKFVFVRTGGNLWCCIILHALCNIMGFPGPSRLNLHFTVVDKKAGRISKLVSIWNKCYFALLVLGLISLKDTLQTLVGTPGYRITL
* marks the source's active call; other numbers are inactive results.

Screening O=C1COc2ccc(C(=O)COC(=O)c3ccc(S(=O)(=O)C(F)F)cc3)cc2N1 returned AI-2 QS modul -94.0*, HIF act 0.1, PGC1a acetyl inh -18.0, C2C12 statin -5.5 and Rce1 inh inactive.
For Cc1ccc(C)c(OCC(O)CN2CCC(C)CC2)c1C (configuration not stated) the results were AI-2 QS modul 15.2, HIF act -0.2, PGC1a acetyl inh -26.7 and C2C12 statin 110.5*.
CC(=O)OCCCNc1cc(Sc2ccc(C)cc2)c2nonc2c1[N+](=O)[O-] was read as AI-2 QS modul 29.5, HIF act 9.9*, C2C12 statin 24.1 and Rce1 inh inactive.
CCCNC(=O)N1C[C@@H](C)[C@H](OC)CN(C)C(=O)c2ccc(NC(=O)CCC)cc2OC[C@@H]1C was read as PGC1a acetyl inh -1.9 and C2C12 statin -1.2.
`Cc1ccc(S(=O)(=O)Nc2nc(-c3ccc(F)cc3)cs2)cc1` gave AI-2 QS modul -91.9*, HIF act 2.0, PGC1a acetyl inh -7.4, C2C12 statin 3.7 and Rce1 inh inactive.
For CCCNC(=O)N1CC2(CN(S(=O)(=O)c3ccc(OC)cc3)C2)c2c(n(C)c3cc(OC)ccc23)[C@H]1CO the results were PGC1a acetyl inh 6.8.
Screening CO[C@@H]1CN(C)C(=O)c2ccc(NC(=O)Cc3ccccc3)cc2OC[C@@H](C)N(C(C)=O)C[C@H]1C returned PGC1a acetyl inh -5.7 and C2C12 statin -24.8.
CC(C)(C)c1ccc(C(=O)NCCN2CCOCC2)cc1 was read as AI-2 QS modul 3.3, HIF act -0.9, PGC1a acetyl inh 64.8* and Rce1 inh inactive.
`Cc1ccccc1-c1ccc([C@H]2[C@@H](CO)N3CCCCN(C(=O)NC4CCCC4)C[C@H]23)cc1` gave PGC1a acetyl inh -0.8 and C2C12 statin -82.9.
O=C(Cc1ccccn1)NCC[C@@H]1CC[C@H](NC(=O)c2ccccc2F)[C@@H](CO)O1 was read as PGC1a acetyl inh 3.0 and C2C12 statin 6.8.
For COc1ccc(C#Cc2cnc3c(c2)C(=O)N([C@H](C)CO)C[C@H](C)[C@H](CN(C)Cc2cccc(C(F)(F)F)c2)O3)cc1OC the results were PGC1a acetyl inh -30.4 and C2C12 statin 151.9*.
Screening C[C@H](CO)N1C[C@H](C)[C@H](CN(C)C(=O)Nc2ccc(F)cc2)Oc2c(NC(=O)Nc3ccc(F)cc3)cccc2C1=O returned PGC1a acetyl inh 6.7 and C2C12 statin -5.3.
Screening C/C=C/c1ccc(C2[C@H]3CNC[C@@H]2N3C(=O)Nc2ccc(C(F)(F)F)cc2)cc1 (some centres not stated) returned PGC1a acetyl inh -3.4.
`C[C@@H]1CN([C@@H](C)CO)C(=O)Cc2cc(NC(=O)C3CCCCC3)ccc2O[C@H]1CN(C)Cc1ccc(Oc2ccccc2)cc1` gave PGC1a acetyl inh -13.7 and C2C12 statin 88.3*.
`CC(C)c1cc(-c2cc(C(=O)NCc3ccccc3)on2)nc(NC2CCCC2)n1` gave AI-2 QS modul 2.2, HIF act 18.2*, C2C12 statin -3.9 and Rce1 inh inactive.
CC1=C(C(=O)OCc2ccc3c(c2)OCO3)C(c2ccccc2OCc2ccccc2)NC(=O)N1 (configuration not stated) was read as AI-2 QS modul 19.7, HIF act -0.2, PGC1a acetyl inh 1.9 and Rce1 inh inactive.
Screening Cc1cc(C)c2nc(NC(=O)c3ccc([N+](=O)[O-])o3)sc2c1 returned AI-2 QS modul 17.9, HIF act -5.0, PGC1a acetyl inh -11.9, C2C12 statin 38.0 and Rce1 inh inactive.
Screening CO[C@@H]1CN(C)C(=O)c2cc(NC(=O)c3ccccc3)ccc2OC[C@@H](C)N(C(=O)CN(C)C)C[C@H]1C returned PGC1a acetyl inh -3.7 and C2C12 statin 3.3.
Cc1cccc2cc(COC(=O)c3cccnc3)c(=O)[nH]c12 was read as AI-2 QS modul 31.4, HIF act 0.2, PGC1a acetyl inh 4.7, C2C12 statin 101.7* and Rce1 inh inactive.
CCN(CC)CCC(=O)Nc1cccc2c1C(=O)c1ccccc1C2=O was read as AI-2 QS modul 7.9, HIF act 26.3*, PGC1a acetyl inh -12.8, C2C12 statin 24.8 and Rce1 inh inactive.
Screening CC(=O)C[C@@H](O)CC(=O)[C@@H]1OC(=O)CCCCC/C=C/Cc2ccccc21 returned PGC1a acetyl inh -1.4 and C2C12 statin 92.2*.
`C[C@H]1CN([C@@H](C)CO)C(=O)c2cc(NC(=O)Cc3ccccc3)ccc2O[C@@H]1CN(C)CC1CCCCC1` gave PGC1a acetyl inh 1.4 and C2C12 statin 13.5.
